Assay results published in PubChem BioAssay AID463173 (ICCB-Longwood Screening Facility, Harvard Medical School, 2010).
Out of some 52,000 compounds screened, about 1,700 (3.3%) were called active. Many of the other results were omitted from the sample, so actives are more common in it than they were. A number with no mark means an inactive call. Cut-off read from the data, not from the text of the source: active = survival mostly below about 52% (no sharp cut-off); inactive = mostly above about 56%.

tested on: Wild type; experiment: growth inhibition of S. aureus wild type versus tarO mutant, primary screen, teichoic acid synthesis inhibitors, RN4220, OD600 (AID 463173); details: S. aureus RN4220 wild type/DeltatarO growth, OD600, 18 h, stronger effect = lower value, screened at 18.75 µg/mL (by protocol)

Question: For `CCn1nnc2cc(C(=O)Nc3cccc(Cl)c3)ccc21`, which survival is on record?
Answer: Its survival is 87%.

Question: `O=C(Cc1ccccc1)Nc1cccnc1` was tested. Which survival did it give?
Answer: Its survival is 116%.

Question: `CCc1ccccc1N1CC(c2nc3ccccc3n2CCCOc2ccc(Cl)cc2)CC1=O` (configuration not stated) was tested. Which survival did it give?
Answer: Its survival is 29%.

Question: How did the survival turn out when `CCOc1ccc(CCNC(=O)c2cn(-c3cccc(OC)c3)c(=O)c3ccccc23)cc1` was run?
Answer: The survival was 87%.

Question: For `Cc1cccc(-n2c(C)nc3cc(C(=O)NCCC4=CCCCC4)ccc32)c1`, which survival is on record?
Answer: The survival was 73%.

Question: `O=C(NCc1ccc2c(c1)CCN2C(=O)c1ccc(Cl)cc1)c1cccc(F)c1` was tested. Which survival did it give?
Answer: The survival was 55%.

Question: `CCCCn1c(CCCNC(=O)c2cccc(C)c2)nc2ccccc21` was tested. Which survival did it give?
Answer: Its survival is 73%.

Question: With `CCC(Oc1ccc(F)cc1)C(=O)Nc1cc(-c2ccc(C)cc2)no1` (configuration not stated) as the molecule, how does the survival read?
Answer: The survival was 64%.

Question: `CCc1ccccc1N1CC(c2nc3ccccc3n2CCCCOc2ccccc2)CC1=O` (configuration not stated) was tested. Which survival did it give?
Answer: The survival was 19% (active).

Question: `CC(=O)N1c2c(cc(Br)cc2S(=O)(=O)N2CCN(c3ccccc3)CC2)CC1C` (configuration not stated) was tested. Which survival did it give?
Answer: Its survival is 98%.

Question: With `Cc1ccc(-c2nc(NC(=O)CSc3ncnc4sc5c(c34)CCC(C)C5)ns2)cc1` (configuration not stated) as the molecule, how does the survival read?
Answer: The survival was 75%.

Question: Which survival does the source give for `CCOC(=O)C(CC)Sc1ncnc2sc3c(c12)CCCC3` (configuration not stated) here?
Answer: The survival was -3% (active).

Question: How did the survival turn out when `CCOC(=O)C1CCN(C(=O)c2ccc(C)cc2)CC1` was run?
Answer: Its survival is 93%.

Question: `CCc1nnc(SCc2cccc(Cl)c2)c2cc3sccc3n12` was tested. Which survival did it give?
Answer: Its survival is 2% (active).

Question: With `CC(C)(C)c1ccc(Oc2ccc(NC(=O)CCC(=O)OCC(=O)c3ccccc3)cc2)cc1` as the molecule, how does the survival read?
Answer: The survival was 86%.

Question: For `O=C(Nc1cccc(F)c1)c1cnc2sc(N3CCCC3)nn2c1=O`, which survival is on record?
Answer: Its survival is 74%.

Question: Which survival does the source give for `COc1ccccc1CNC(=O)Cn1cc2c(n1)-c1c(oc(C(=O)N3CCOCC3)c1C)CC2` here?
Answer: The survival was 84%.

Question: With `COc1cc(-c2ccno2)ccc1S(=O)(=O)N1CCN(c2ccc(F)cc2)CC1` as the molecule, how does the survival read?
Answer: Its survival is 63%.

Question: How did the survival turn out when `COC(=O)c1ccccc1NC(=O)c1ccc(COc2cc(C)cc(C)c2)o1` was run?
Answer: Its survival is 59%.

Question: How did the survival turn out when `COc1ccc(N2CCN(CCCNC(=O)c3cnn(-c4ccc(F)cc4)c3-n3cccc3)CC2)cc1` was run?
Answer: Its survival is 77%.

Question: For `Cn1c(SCc2ccc(Br)cc2)nc2c([nH]c3ccccc32)c1=O`, which survival is on record?
Answer: Its survival is 131%.

Question: Which survival does the source give for `CCN(CC)c1nc(-c2ccc(C(C)(C)C)cc2)nc2ccccc12` here?
Answer: The survival was -2% (active).

Question: With `CCc1ccc(-c2nn(-c3ccc(OC)cc3)c3c2cnc2ccc(OC)cc23)cc1` as the molecule, how does the survival read?
Answer: Its survival is 9% (active).

Question: How did the survival turn out when `Cc1ccc(Nc2c(-c3ccsc3)nc3cccc(C)n23)cc1` was run?
Answer: Its survival is 19%.

Question: With `COc1ccc(C(=O)NC2CC(=O)N(c3ccc4c(c3)OCCO4)C2)cc1` (configuration not stated) as the molecule, how does the survival read?
Answer: The survival was 143%.

Question: With `CC1CCCN(C(=O)c2cc3c(Cl)nc4ccccc4c3s2)C1` (configuration not stated) as the molecule, how does the survival read?
Answer: The survival was -2% (active).

Question: Which survival does the source give for `CC1CCN(S(=O)(=O)c2ccc3c(ccn3CCC(=O)NCc3ccccc3F)c2)CC1` here?
Answer: Its survival is -6% (active).

Question: How did the survival turn out when `CCCCn1c(COc2cccc(OC)c2)nc2ccccc21` was run?
Answer: The survival was 88%.

Question: With `O=C(CSc1nc(=O)[nH]c2c1CCCC2)NCc1ccccc1Cl` as the molecule, how does the survival read?
Answer: The survival was 135%.

Question: Which survival does the source give for `COc1cc(NC(=O)C2CCN(S(=O)(=O)c3c(C)noc3/C=C/c3ccccc3F)CC2)cc(OC)c1OC` here?
Answer: Its survival is 64%.

Question: Which survival does the source give for `Cc1ccc(-n2ncc3c(Nc4cccc(C)c4C)ncnc32)cc1` here?
Answer: Its survival is 78%.

Question: For `CCc1ccc(NC(=O)CN(c2ccc(C)cc2)S(=O)(=O)c2c(C)nn(C)c2C)cc1`, which survival is on record?
Answer: The survival was 76%.

Question: Which survival does the source give for `CCNC(=O)c1c(C)oc2ncn(C)c(=O)c12` here?
Answer: Its survival is 119%.

Question: How did the survival turn out when `COc1ccc(-c2nc(CN3CCC(C(=O)NCCCOC(C)C)CC3)c(C)o2)cc1OC` was run?
Answer: The survival was 80%.

Question: With `COc1ccc(-c2nc3ccccc3o2)cc1NC(=O)c1cc(Br)ccc1OC` as the molecule, how does the survival read?
Answer: Its survival is 66%.

Question: With `CCOC(=O)c1cnc2c(C)cc(C)cc2c1NCCc1ccc(OC)c(OC)c1` as the molecule, how does the survival read?
Answer: The survival was 75%.

Question: Which survival does the source give for `CCOc1cc(CNC(=O)C2CCN(c3nc4ccccc4[nH]3)CC2)cc(OCC)c1OCC` here?
Answer: Its survival is -3% (active).
